A number with no mark means an inactive call. Inconclusive results are not listed. Where a call stands in place of a potency, no number is given. Calls of active or inactive are those of the source. Unless noted, calls follow the shape of the dose curve; as a rule, active = well fitted curve in the direction sought with a large enough effect; inconclusive = small, poorly fitted or top-dose-only effect, or another doubt; inactive = no such curve, though single readings can be large; an effect the other way counts as inactive or inconclusive.
What was measured:
[1] = target: Lysosomal acid glucosylceramidase (Homo sapiens) (UniProt P04062); assay: Glucocerebrosidase-p2 (AID 348; in the data active = potency below about 10 µM; also: potency is read from the fitted curve at half-maximal effect); conditions: purified GBA, blue fluorogenic substrate, 40 min
How it was run: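 Compounds titrated from 0.6 nM upwards against 0.2 nM enzyme in pH 5.9 citric acid/KH2PO4, taurocholate, tween-20; blue fluorogenic substrate 80 uM, 40 min room temperature, stopped and read Ex 365/Em 440 for AC50.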

[2] = AP1 Signaling Pathway (AID 357; active = well fitted curve in either direction with a large enough effect, not every such curve was filed as active); conditions: ME-180 AP-1-bla reporter, EGF-induced, beta-lactamase ratio, 5 h; at 7.69 µM (top of the series) unless noted
How it was run: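 ME-180 cells with beta-lactamase reporter under AP-1 response element, stimulated with EC50 EGF; compounds tested in titration series, 5 h at 37 °C. CCF4 substrate added 2.5 h at room temperature; 460/530 nm emission ratio gave %activity and AC50.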

[3] = target: Cytochrome P450 1A2 (Homo sapiens) (UniProt P05177); assay: p450-cyp1a2 (AID 410; calls by dose curve; also: potency is read from the fitted curve at half-maximal effect); conditions: recombinant CYP1A2, luciferin-ME demethylation, luminescence; series mostly up to 57 µM
How it was run: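 20nM CYP1A2 with 100uM Luciferin-ME (at Km) in 100mM KPO4; compound preincubated 10 min, NADPH regeneration added, 60 min at room temperature. Luciferin quantified by luminescence after detection reagent; normalized to 57 uM furafylline.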

[4] = Stat Signaling Pathway (AID 446; active = well fitted curve in either direction with a large enough effect, not every such curve was filed as active;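 also: ME-180 cervical cancer cells given 40 pM IL-6 alongside compound; SIE-controlled beta-lactamase reporter measured as 460/530 nm FRET emission ratio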); conditions: ME-180 SIE beta-lactamase reporter, IL-6 stimulated, 5 h; at 7.69 µM (top of the series) unless noted
How it was run: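 Screening format detects activators and inhibitors alike: ME-180 SIE-bla cells stimulated at 40 pM IL-6 for 5 hrs with compound, then dual-emission beta-lactamase read at 405 nm excitation.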

[5] = target: Glucocorticoid receptor (Homo sapiens) (UniProt P04150); assay: GR-GFP Redistribution (AID 450;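 active = compounds whose dose series gives a full or clear partial fitted curve of increased nuclear translocation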; also: potency is read from the fitted curve at half-maximal effect); conditions: U2OS GR-GFP nuclear translocation, laser cytometry, 2 h
[6] = target: Glucocorticoid receptor (Homo sapiens) (UniProt P04150); assay: GR-EFC Redistribution (AID 451; calls by dose curve; also: potency is read from the fitted curve at half-maximal effect); conditions: CHO-K1 GR-EFC translocation, beta-gal luminescence, 2 h
How it was run: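 Translocation of GR-ED fusion to nuclear EA restores b-gal, read by luminescence after 1 h room-temperature detection. Engineered CHO-K1 biosensor cells, 1,000/well, exposed 2 h at 37 C to titrations up to 46 uM final.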

[7] = target: Mitogen-activated protein kinase 10 (Mus musculus) (UniProt Q61831); assay: JNK3 AlphaScreen Assay (AID 530; active = well fitted curve in either direction with a large enough effect, not every such curve was filed as active;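 also: kinase came from lysate of stimulated human HepG2 cells; signal reports phosphorylation of biotinylated GST-cJun 1-79 at Ser73 with 10 µM ATP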); conditions: JNK3 lysate, c-Jun phosphorylation; series mostly up to 57.1 µM
How it was run: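 Compound titrations were preincubated 15 minutes at room temperature with substrate, antibody and pre-activated JNK3-containing HepG2 lysate. Reactions were started with 10 uM ATP and stopped with EDTA-containing bead buffer for AlphaScreen detection.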

[8] = target: 3',5'-cyclic-AMP phosphodiesterase 4B (Homo sapiens) (UniProt Q07343); assay: qHTS Assay for Inhibitors of PDE-IV (AID 607; active = well fitted activation curve with a large enough effect in the main read-out, with a control signal flat, not every such curve was filed as active); conditions: HEK293 ACTOne CNG channel cells, membrane potential fluorescence; series mostly up to 22.9 µM
How it was run: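 The readout is membrane depolarisation from a cAMP-sensing CNG channel, detected with a potential dye at ex 535/em 590. Cells were HEK293-derived (endogenous PDE-IV) at 1000 cells/well, titrated up to 22.9 uM final.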

[9] = target: Dual specificity protein kinase CLK4 (Homo sapiens) (UniProt Q9HAZ1); assay: qHTS Assay for Inhibitors of CDC-like Kinase 4 (Kinase-Glo Assay) (AID 1770); conditions: recombinant Clk4, Kinase-Glo ATP depletion luminescence; series mostly up to 66.7 µM; also: nearly all actives have a fitted effect of over 65% in size
How it was run: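 Luminescent ATP-depletion read-out (Kinase-Glo) after 4.5 h room-temperature reaction of Clk4 (25 nM final) with RS peptide (100 uM) and ATP (1 uM), pH 7.5 Tris buffer with MgCl2 and DTT.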

[10] = target: Dual specificity protein kinase CLK4 (Homo sapiens) (UniProt Q9HAZ1); assay: qHTS Assay for Inhibitors of CDC-like Kinase 4 (ADP-Glo Assay) (AID 1771); conditions: recombinant CLK4, ADP-Glo luminescence; series mostly up to 80 µM; also: nearly all actives have a fitted effect of over 70% in size
How it was run: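 25 nM Clk4 with 100 uM RS repeat peptide and 1 uM ATP (final) in buffer with 2 mM MgCl2, 0.5 mM EGTA, 2.5 mM DTT, 0.01% Triton X-100; 1 h at room temperature; ADP-Glo luminescence for ADP formed.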

[11] = target: Dual specificity protein kinase CLK4 (Homo sapiens) (UniProt Q9HAZ1); assay: qHTS Assay for Inhibitors of CDC-like Kinase 4 (ADP-FP Assay) (AID 1795); conditions: Transcreener ADP fluorescence polarization; series mostly up to 50 µM;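 also: recombinant human CLK4 phosphorylating RS repeat peptide at 1 µM ATP; nearly all actives have a fitted effect of over 60% in size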
How it was run: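 Kinase activity was measured as ADP production using Transcreener orange tracer (4 nM) and ADP antibody (1 ug/mL) fluorescence polarization, with ADP calculated from a calibration curve. The 1 h reaction contained 6.25 nM Clk4, 1 uM ATP and 100 uM RS peptide at pH 7.5 with Mg2+.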

[12] = target: Ubiquitin carboxyl-terminal hydrolase 1 (Homo sapiens) (UniProt O94782); assay: Inhibitors of USP1/UAF1: Pilot qHTS (AID 504865); conditions: purified USP1/UAF1, Ub-rhodamine cleavage fluorescence; series mostly up to 54.9 µM;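 also: rhodamine fluorescence freed from ubiquitin-rhodamine substrate followed over time; top concentration of the series differs between compounds; nearly all actives have a fitted effect of over 35% in size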
How it was run: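 Deubiquitinase activity followed as kinetic rhodamine fluorescence release from 150 nM Ub-Rho. 1 nM USP1/UAF1 with compound, after 15 min room-temperature preincubation, in HEPES pH 7.8 buffer containing TCEP, EDTA, BSA and Tween-20.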

[13] = Primary qHTS for small molecule stabilizers of the endoplasmic reticulum resident proteome: Secreted ER Calcium Modulated Protein (SERCaMP) assay (AID 1508630); conditions: SH-SY5Y GLuc-SERCaMP (Gaussia luciferase released on ER calcium loss) secretion, thapsigargin, luminescence; series mostly up to 38.4 µM
How it was run: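 GLuc-SERCaMP-expressing SH-SY5Y cells, pretreated 16 h with compound, are challenged with thapsigargin to empty ER calcium stores; after 4 h, coelenterazine is added directly to the medium and luminescence is imaged.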

[14] = NFAT Signaling Pathway (AID 444; active = well fitted curve in either direction with a large enough effect, not every such curve was filed as active;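 also: carbachol stimulus at about its EC50 of 1 µM final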); conditions: Jurkat NFAT-bla M1, carbachol, beta-lactamase ratio, 5 h; at 7.69 µM (top of the series) unless noted
How it was run: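 Read-out: CCF4 FRET ratio (460 nm/530 nm) after 1 h RT dye loading, used for %activity and AC50 from titration series. Cells: Jurkat NFAT-β-lactamase/M1 line, treated with compound plus 1 uM carbachol for 5 h, 37 °C.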

[15] = target: Cytochrome P450 3A4 (Homo sapiens) (UniProt P08684); assay: qHTS Assay for Activators of Cytochrome P450 3A4 (AID 885); conditions: recombinant CYP3A4, Luciferin-PPXE luminescence, 60 min; series mostly up to 57.1 µM; also: nearly all actives have a fitted effect of over 65% in size
How it was run: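 Steps: enzyme/substrate mix dispensed; compound added, 10 min RT; NADPH regeneration solution added, 60 min RT; luciferin detection buffer stops reaction; 20 min later luminescence measured.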

[16] = target: Cytochrome P450 3A4 (Homo sapiens) (UniProt P08684); assay: qHTS Assay for Inhibitors and Substrates of Cytochrome P450 3A4 (AID 884); conditions: recombinant CYP3A4, Luciferin-PPXE luminescence; series mostly up to 57.1 µM; also: potency is read from the fitted curve at half-maximal effect; nearly all actives have a fitted effect of over 50% in size
How it was run: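 20 nM human CYP3A4 with 25 uM Luciferin-PPXE (at KM) in 200 mM KPO4, preincubated 10 min with compound; NADPH regeneration started a 60 min RT reaction. Luciferin detected by luminescence, normalized to 57 uM ketoconazole as full inhibition.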

Glucocorticoid receptor (Homo sapiens), sequence (P04150 whole entry, looked up, the tested form may be a part): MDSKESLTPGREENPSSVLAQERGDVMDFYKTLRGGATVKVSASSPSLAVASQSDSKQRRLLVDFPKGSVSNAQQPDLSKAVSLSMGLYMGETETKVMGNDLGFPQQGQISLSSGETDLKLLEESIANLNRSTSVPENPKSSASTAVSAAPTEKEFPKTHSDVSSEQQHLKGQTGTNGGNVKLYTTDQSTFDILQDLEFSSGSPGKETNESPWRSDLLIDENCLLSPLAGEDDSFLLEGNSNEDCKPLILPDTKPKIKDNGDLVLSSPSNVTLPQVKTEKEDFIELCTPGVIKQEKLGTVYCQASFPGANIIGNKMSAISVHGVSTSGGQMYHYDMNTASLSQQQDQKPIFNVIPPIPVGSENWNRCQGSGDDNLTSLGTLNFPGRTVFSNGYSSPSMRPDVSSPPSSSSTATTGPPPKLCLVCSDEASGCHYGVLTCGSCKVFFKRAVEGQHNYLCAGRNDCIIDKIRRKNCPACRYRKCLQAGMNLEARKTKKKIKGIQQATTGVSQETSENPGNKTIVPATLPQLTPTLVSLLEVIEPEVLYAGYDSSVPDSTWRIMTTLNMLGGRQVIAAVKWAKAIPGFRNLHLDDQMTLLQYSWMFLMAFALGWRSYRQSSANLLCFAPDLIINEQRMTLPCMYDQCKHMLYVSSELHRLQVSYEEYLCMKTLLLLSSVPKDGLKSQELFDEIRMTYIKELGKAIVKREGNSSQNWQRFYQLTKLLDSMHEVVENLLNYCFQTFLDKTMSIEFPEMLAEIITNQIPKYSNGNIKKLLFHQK
3',5'-cyclic-AMP phosphodiesterase 4B (Homo sapiens), sequence (Q07343 whole entry, looked up): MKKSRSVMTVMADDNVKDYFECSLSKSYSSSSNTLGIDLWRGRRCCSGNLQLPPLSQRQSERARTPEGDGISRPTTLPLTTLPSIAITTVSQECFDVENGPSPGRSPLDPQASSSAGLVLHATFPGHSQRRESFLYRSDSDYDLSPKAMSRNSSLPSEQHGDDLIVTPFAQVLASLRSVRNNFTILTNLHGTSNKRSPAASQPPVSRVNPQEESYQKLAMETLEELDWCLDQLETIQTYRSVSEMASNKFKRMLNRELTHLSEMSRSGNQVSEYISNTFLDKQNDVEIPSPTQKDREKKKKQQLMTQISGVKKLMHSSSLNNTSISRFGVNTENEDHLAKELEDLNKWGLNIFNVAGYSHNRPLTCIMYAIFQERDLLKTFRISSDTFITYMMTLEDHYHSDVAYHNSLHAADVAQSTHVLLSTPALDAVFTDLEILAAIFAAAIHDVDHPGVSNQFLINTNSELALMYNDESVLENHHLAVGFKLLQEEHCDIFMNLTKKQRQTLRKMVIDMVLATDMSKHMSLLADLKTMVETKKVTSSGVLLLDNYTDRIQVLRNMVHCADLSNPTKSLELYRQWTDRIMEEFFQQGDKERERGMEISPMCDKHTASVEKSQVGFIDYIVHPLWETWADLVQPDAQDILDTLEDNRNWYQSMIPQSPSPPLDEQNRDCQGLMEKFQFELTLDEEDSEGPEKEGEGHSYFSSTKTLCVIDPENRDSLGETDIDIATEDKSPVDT
Lysosomal acid glucosylceramidase (Homo sapiens), sequence (P04062 whole entry, looked up): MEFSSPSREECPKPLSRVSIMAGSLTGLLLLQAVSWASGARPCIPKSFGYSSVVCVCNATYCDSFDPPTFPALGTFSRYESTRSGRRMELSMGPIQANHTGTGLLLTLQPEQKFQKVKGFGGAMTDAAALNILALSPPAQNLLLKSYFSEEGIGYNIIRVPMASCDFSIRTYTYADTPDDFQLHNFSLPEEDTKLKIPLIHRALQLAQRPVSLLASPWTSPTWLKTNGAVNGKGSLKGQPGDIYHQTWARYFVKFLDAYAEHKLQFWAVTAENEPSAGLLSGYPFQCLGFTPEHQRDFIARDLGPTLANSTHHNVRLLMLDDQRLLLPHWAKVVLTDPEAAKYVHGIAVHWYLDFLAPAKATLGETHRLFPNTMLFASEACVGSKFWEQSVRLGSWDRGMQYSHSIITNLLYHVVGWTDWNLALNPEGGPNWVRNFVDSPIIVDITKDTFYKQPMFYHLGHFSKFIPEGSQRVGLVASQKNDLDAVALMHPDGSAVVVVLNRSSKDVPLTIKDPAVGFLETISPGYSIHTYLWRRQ
Dual specificity protein kinase CLK4 (Homo sapiens), sequence (Q9HAZ1 whole entry, looked up): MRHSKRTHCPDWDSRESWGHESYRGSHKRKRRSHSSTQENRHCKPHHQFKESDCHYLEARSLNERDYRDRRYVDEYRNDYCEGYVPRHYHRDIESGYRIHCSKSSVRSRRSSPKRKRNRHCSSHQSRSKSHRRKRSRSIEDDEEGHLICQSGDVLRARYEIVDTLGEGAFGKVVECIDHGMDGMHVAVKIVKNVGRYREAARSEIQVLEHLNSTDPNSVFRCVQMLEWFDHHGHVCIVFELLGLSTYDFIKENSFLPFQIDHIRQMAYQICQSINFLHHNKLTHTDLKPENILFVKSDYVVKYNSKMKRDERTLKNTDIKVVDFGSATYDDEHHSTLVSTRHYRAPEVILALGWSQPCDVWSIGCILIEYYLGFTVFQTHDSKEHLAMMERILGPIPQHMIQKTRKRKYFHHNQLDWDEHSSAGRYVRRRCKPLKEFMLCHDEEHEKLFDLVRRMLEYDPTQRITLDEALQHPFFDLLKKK
Cytochrome P450 3A4 (Homo sapiens), sequence (P08684 whole entry, looked up): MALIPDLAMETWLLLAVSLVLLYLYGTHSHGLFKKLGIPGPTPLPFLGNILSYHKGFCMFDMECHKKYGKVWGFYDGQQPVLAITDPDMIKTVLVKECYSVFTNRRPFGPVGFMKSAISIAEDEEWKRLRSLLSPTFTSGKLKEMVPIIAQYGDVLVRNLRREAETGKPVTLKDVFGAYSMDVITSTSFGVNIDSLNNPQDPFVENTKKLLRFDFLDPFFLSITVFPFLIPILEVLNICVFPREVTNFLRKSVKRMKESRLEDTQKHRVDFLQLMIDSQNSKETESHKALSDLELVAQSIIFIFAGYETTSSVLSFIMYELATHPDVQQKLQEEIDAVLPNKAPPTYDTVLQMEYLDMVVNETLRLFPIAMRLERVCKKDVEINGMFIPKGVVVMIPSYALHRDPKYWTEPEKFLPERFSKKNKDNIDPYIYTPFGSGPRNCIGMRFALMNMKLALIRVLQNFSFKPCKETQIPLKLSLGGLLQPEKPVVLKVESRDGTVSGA
Ubiquitin carboxyl-terminal hydrolase 1 (Homo sapiens), sequence (O94782 whole entry, looked up): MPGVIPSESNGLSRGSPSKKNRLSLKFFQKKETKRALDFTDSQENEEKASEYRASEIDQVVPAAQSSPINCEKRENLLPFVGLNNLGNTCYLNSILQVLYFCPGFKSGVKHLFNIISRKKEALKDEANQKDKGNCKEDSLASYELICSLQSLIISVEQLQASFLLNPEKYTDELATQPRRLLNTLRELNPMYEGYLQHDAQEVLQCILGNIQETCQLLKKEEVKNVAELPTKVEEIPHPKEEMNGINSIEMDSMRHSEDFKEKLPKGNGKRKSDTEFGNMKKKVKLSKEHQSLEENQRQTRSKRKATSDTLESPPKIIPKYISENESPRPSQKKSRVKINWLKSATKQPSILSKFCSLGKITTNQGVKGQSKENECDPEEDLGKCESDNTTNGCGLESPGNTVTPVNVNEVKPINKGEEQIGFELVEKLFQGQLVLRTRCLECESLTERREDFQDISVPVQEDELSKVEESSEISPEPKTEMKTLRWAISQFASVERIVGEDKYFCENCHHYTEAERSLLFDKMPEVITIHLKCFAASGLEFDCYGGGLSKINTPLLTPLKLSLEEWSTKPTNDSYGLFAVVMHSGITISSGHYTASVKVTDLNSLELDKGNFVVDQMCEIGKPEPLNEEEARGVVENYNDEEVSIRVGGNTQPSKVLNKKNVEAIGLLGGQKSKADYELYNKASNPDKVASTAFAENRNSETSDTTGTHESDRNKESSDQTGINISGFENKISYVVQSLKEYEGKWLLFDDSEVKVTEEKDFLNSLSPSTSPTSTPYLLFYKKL
Cytochrome P450 1A2 (Homo sapiens), sequence (P05177 whole entry, looked up): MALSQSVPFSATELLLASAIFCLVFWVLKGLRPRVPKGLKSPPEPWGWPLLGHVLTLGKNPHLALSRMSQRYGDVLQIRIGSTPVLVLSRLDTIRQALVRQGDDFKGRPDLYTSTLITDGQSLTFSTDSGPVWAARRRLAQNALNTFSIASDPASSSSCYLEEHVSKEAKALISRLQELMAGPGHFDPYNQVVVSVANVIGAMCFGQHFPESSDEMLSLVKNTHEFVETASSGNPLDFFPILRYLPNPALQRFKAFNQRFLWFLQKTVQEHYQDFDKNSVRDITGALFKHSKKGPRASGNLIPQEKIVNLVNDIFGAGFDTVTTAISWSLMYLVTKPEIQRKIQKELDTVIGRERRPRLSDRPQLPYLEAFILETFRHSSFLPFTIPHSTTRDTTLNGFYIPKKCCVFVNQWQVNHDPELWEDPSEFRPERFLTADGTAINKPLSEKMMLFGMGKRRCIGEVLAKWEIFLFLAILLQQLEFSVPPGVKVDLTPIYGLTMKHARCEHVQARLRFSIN

| SMILES | Potency [1] | activity change, negative = inhibition [2] | Potency [3] | activity, negative = inhibition [4] | Potency [5] | Potency [6] | Potency [7] | Potency [8] | Potency [9] | Potency [10] | Potency [11] | Potency [12] | outcome [13] | activity change, negative = inhibition [14] | Potency [15] | Potency [16] |
| --- | --- | --- | --- | --- | --- | --- | --- | --- | --- | --- | --- | --- | --- | --- | --- | --- |
| CN(C)c1ncc2nc(-c3cccc(C#N)c3)c(=O)n(C[C@H]3CCCO3)c2n1 | > 11.4 µM | -22.3% | 3.16 µM (active) | 1.32% | > 9.22 µM | > 46 µM | inactive | inactive | inactive | inactive | inactive | inactive | inactive |  |  |  |
| O=c1c(-c2cc(F)cc(F)c2)nc2cnc(N3CCOCC3)nc2n1CCc1ccccc1 | > 11.4 µM | 29.6% | 2.51 µM (active) |  | > 9.22 µM |  | inactive | inactive | inactive | inactive | inactive | inactive | inactive |  |  |  |
| COc1ccc(-c2nc3cnc(N(C)C)nc3n(C)c2=O)cc1 | > 11.4 µM | 11% |  | 10.4% | > 9.22 µM | > 46 µM | inactive | inactive | inactive | inactive | inactive | inactive | inactive | 6.21% |  |  |
| FC(F)(F)c1ccccc1-c1cncnc1-n1ccnc1 | > 11.4 µM | -6.84% |  | 3.29% | > 46 µM | > 46 µM | inactive | inactive | inactive | inactive | inactive | inactive | inactive | -7.53% |  |  |
| COc1ccc(-n2c(=O)c(-c3ccc(F)c(F)c3)nc3cncnc32)cc1 | > 11.4 µM | -1.43% |  | -16.2% | > 9.22 µM | > 46 µM | inactive | inactive | inactive | inactive | inactive | inactive | inactive | 1.94% | inactive |  |
| COCCn1c(=O)c(CCc2ccccc2)nc2cnc(Nc3ccccc3)nc21 | > 11.4 µM | 16.9% |  |  | > 9.22 µM | > 46 µM | inactive |  | inactive | inactive | inactive | inactive | inactive | 10.5% |  |  |
| CN(C)c1ncc2nc(-c3cc(F)cc(F)c3)c(=O)n(C)c2n1 | > 11.4 µM | 13.4% |  |  | > 9.22 µM | > 46 µM | inactive | inactive | inactive | inactive | inactive | inactive | inactive | 2.93% |  |  |
| Cc1nc2cnc(Oc3ccccc3)nc2n(Cc2cccs2)c1=O | > 11.4 µM | -17.8% |  | -0.465% | > 9.22 µM | > 46 µM | inactive | inactive | inactive | inactive | inactive |  | inactive | 20.1% | inactive |  |
| COc1ncc2nc(-c3ccc(Cl)cc3)c(=O)n(C)c2n1 | > 11.4 µM | -10.2% |  | 1.71% | > 9.22 µM | > 46 µM | inactive | inactive | inactive | inactive | inactive | inactive | inactive | 8.73% | inactive |  |
| Cc1noc(C)c1-c1cncnc1Nc1ccccc1 | > 2.29 µM | 13.6% |  | 10.3% | > 46 µM | > 46 µM | inactive | inactive | inactive | inactive | inactive | inactive | inactive | 11.7% | inactive | 3.16 µM (active) |

— PubChem BioAssay (NCATS)
